High-throughput results from PubChem BioAssay.
An excerpt weighted towards active compounds, which were near 9.2% of everything screened.
ELG1 DNA repair = qHTS screen for small molecules that inhibit ELG1-dependent DNA repair in human embryonic kidney (HEK293T) cells expressing luciferase-tagged ELG1; Potency, µM (doses to about 46.1 µM), for the others: at the highest dose activity change, negative = inhibition, hits mostly inhibitors; actives 2.3% (n = 330,000); HEK293T ELG1-luciferase reporter, luminescence, 16 h; DNA damage induced by 5-fluorouridine; note: % is set by controls: 0 for no effect and ±100 for the full control effect; nearly all actives have a fitted effect of over 55% in size
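Luminescence from the luciferase reporter, measured 30 min after ONE-Glo reagent at room temperature, was the read-out. Beforehand, 2,000 cells per well were exposed for 16 hr at 37 °C to 5-fluorouridine together with compound or vehicle.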
Rab9 prom act = qHTS Assay for Rab9 Promoter Activators; Huh7 Rab9 promoter-luciferase reporter, luminescence, 24 h; Potency, µM (series often up to 9.22 µM), without a hit: at the top dose activation, negative = inhibition, most hits filed as activators; actives 2.8% (n = 320,000); AID 485297, 2010; note: % of control where 0% means no effect; nearly all actives have a fitted effect of over 60% in size
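Huh7 cells stably carrying a Rab9 promoter-luciferase reporter, 1500 cells per well in OP-MEM I with 10% FBS, treated with compound 24 hours at 37C. Luciferase activity read by luminescence after 10 minutes with Amplite reagent.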
NPC1 promoter act = qHTS Assay for NPC1 Promoter Activators; Huh7 NPC1 promoter luciferase reporter, 24 h; Potency, µM (titrated, usually from 9.22 µM), inactives show at the highest dose activation, usual class: activators; actives 2.4% (n = 320,000); AID 485313, 2010; note: % of control where 0% means no effect; nearly all actives have a fitted effect of over 60% in size
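Huh7 cells stably carrying NPC1 promoter–luciferase, plated in Opti-MEM with 10% FBS for 2 h, were exposed to compound in DMSO for 24 h at 37 °C; luciferase reagent was added for 10 min and luminescence read.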
ELG1 genotoxic = qHTS screen for small molecules that induce genotoxicity in human embryonic kidney (HEK293T) cells expressing luciferase-tagged ELG1 | HEK293T ELG1-luciferase reporter, luminescence, 16 h | Potency, µM (doses to about 46 µM), without a hit: at the highest dose activity change, positive = activation, usual class: activators | actives 1.3% (n = 330,000) | AID 504466, 2011; note: % of control where 0% means no effect; nearly all actives have a fitted effect of over 60% in size
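Cells (2,000/well) expressing the ELG1-luciferase fusion are dosed by pin tool and kept 16 hr at 37 °C, 5% CO2. Signal comes from ONE-Glo luciferase reagent after 30 min at room temperature.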
SMN2 splice up = qHTS Assay for Enhancers of SMN2 Splice Variant Expression. HEK293 SMN2-luciferase splicing reporter, luminescence, 30-36 h. Potency, µM (doses to about 46.1 µM), without a hit: top-dose activity change, positive = activation, most hits filed as activators. actives 2.8% (n = 210,000). AID 1458, 2008; note: % of control where 0% means no effect; nearly all actives have a fitted effect of over 55% in size
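HEK293 cells carry an SMN2 […]–luciferase reporter in which exon 7 inclusion puts luciferase in frame. Cells were plated 10-12 h before compound addition, then incubated 30-36 h at 37C. ONE-Glo luminescence was read; sodium butyrate at 4.5 mM final served as control.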
FLuc counter = qHTS profiling assay for firefly luciferase inhibitor/activator using purifed enzyme and Km concentrations of substrates (counterscreen for miR-21 project) | Luciferin 4-monooxygenase (Photinus pyralis), P08659 | actives 6.9% (n = 360,000) | purified FLuc, Km substrates, luminescence inhibition | Potency, µM (top dose mostly 57.5 µM), for inactives: at the top dose activity change, negative = inhibition, actives largely listed as inhibitors;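 note: plate controls were vehicle for no effect and reference inhibitor for full effect; nearly all actives have a fitted effect of over 55% in size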
Target sequence (P08659 whole entry, looked up): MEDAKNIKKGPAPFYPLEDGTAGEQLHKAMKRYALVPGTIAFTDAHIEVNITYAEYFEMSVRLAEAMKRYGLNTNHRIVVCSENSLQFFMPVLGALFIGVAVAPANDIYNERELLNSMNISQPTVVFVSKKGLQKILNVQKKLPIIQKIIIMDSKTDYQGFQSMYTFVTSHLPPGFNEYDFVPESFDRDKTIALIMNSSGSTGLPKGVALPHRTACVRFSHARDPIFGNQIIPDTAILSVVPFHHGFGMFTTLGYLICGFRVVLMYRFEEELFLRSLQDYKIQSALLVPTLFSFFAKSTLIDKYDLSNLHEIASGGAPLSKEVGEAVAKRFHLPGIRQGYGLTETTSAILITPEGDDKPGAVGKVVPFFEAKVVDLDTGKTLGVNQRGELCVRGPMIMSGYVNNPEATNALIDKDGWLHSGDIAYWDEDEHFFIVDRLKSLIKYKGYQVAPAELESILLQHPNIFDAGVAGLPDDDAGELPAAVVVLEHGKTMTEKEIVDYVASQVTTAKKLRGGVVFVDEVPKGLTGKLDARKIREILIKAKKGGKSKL
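Purified P. pyralis luciferase (10nM final) with 10uM D-luciferin and 10uM ATP (Km levels) in 50mM Tris acetate pH 7.5, 10mM Mg acetate, 0.01% Tween-20, 0.05% BSA; qHTS 6-point titration, ~60 µM downward; luminescence read.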
* marks the source's active call; other numbers are inactive results; [ ] = another dose, or the depositor's remark. Calls come from the whole dose curve; as a rule, active = well fitted curve in the direction sought with a large enough effect; inconclusive = small, poorly fitted or top-dose-only effect, or another doubt; inactive = no such curve, though single readings can be large; an effect the other way counts as inactive or inconclusive. Potency is the fitted concentration of half-maximal effect.

Results for Cc1cc(Br)cc(C)c1OCC(=O)NNC(=O)c1cccs1 ?
ELG1 DNA repair: -5%; Rab9 prom act: -2%; NPC1 promoter act: -3%; ELG1 genotoxic: 0%; FLuc counter: 5%

What do the screens show for `ClCc1cc2ccccc2nc1Cl`?
ELG1 DNA repair: 9%; Rab9 prom act: 0%; NPC1 promoter act: -7%; ELG1 genotoxic: -8%; SMN2 splice up: -13%; FLuc counter: -11%

Results for CN(Cc1cccs1)C(=O)c1ccc(Cl)c(S(=O)(=O)N2CCCCCC2)c1 ?
ELG1 DNA repair: 21µM*; ELG1 genotoxic: -5%

How did COc1cnc(-c2ccccn2)nc1N(C)c1ccccc1 do in these assays?
ELG1 DNA repair: inconclusive; Rab9 prom act: 1%[1.84 µM]; NPC1 promoter act: 0%; ELG1 genotoxic: 21%; FLuc counter: 11µM*

Results for CC(C)[C@@H](CO)NC(=O)c1ccc2c3n(nc2c1)-c1ccc(Cl)cc1CO3 ?
ELG1 DNA repair: inconclusive; Rab9 prom act: 1.1µM*; NPC1 promoter act: 1.4µM*; ELG1 genotoxic: inconclusive; FLuc counter: 8.5µM*

How did CCc1nnc(NC(=O)CSc2ccc(-c3nc4ccc(C)cc4[nH]3)cn2)s1 do in these assays?
ELG1 DNA repair: inconclusive; Rab9 prom act: 3.2µM*; NPC1 promoter act: 2.8µM*; ELG1 genotoxic: 13µM*; FLuc counter: 1.7µM*

What do the screens show for `Cc1ccc(/C=[N+](\[O-])c2ccc(N(C)C)cc2)c2nsnc12`?
ELG1 DNA repair: inconclusive; Rab9 prom act: 1.1µM*; NPC1 promoter act: inconclusive; ELG1 genotoxic: 12%; SMN2 splice up: 10µM*; FLuc counter: 1.3µM*

What do the screens show for `COc1ccc(NCc2nnc(SCC(=O)Nc3cc(C(F)(F)F)ccc3Cl)o2)cc1`?
ELG1 DNA repair: 0%; Rab9 prom act: -3%; NPC1 promoter act: -2%; ELG1 genotoxic: -1%; SMN2 splice up: 6%; FLuc counter: 17µM*

Results for Cc1n[nH]c(=S)n1/N=C/c1ccc(OCc2ccc(Cl)cc2)cc1 ?
ELG1 DNA repair: inconclusive; Rab9 prom act: 13%; NPC1 promoter act: 15%; ELG1 genotoxic: 2%; SMN2 splice up: -6%; FLuc counter: 19µM*

How did Oc1ccc(CNCc2ccc3c(c2)OCO3)c2cccnc12 do in these assays?
Rab9 prom act: -1%; NPC1 promoter act: 2%; FLuc counter: -1%

How did CC1(C)Cc2c(C#N)c(NCCN3CCOCC3)nc(-c3ccco3)c2CO1 do in these assays?
ELG1 DNA repair: inconclusive; Rab9 prom act: 11%; NPC1 promoter act: -4%; ELG1 genotoxic: -14%; SMN2 splice up: 1%; FLuc counter: -4%

How did CC1=NN(C(N)=S)C(=O)C1N=Nc1ccc(C)cc1C (centres undefined) do in these assays?
ELG1 DNA repair: inconclusive; Rab9 prom act: inconclusive; NPC1 promoter act: inconclusive; ELG1 genotoxic: 11µM*; SMN2 splice up: 14µM*; FLuc counter: 4.8µM*

How did COc1nn(-c2ccccc2)c(=O)c(Cl)c1Cl do in these assays?
ELG1 DNA repair: inconclusive; Rab9 prom act: -50%; NPC1 promoter act: -47%; ELG1 genotoxic: -11%; FLuc counter: 0%

Results for Cc1ccc(Cn2c(CN3CCC(C(=O)NCc4cccnc4)CC3)cc3ccccc32)cc1 ?
FLuc counter: 0%

Results for CN(CC(=O)Nc1cccc(F)c1)C(=O)CCc1nc2sc3c(c2c(=O)[nH]1)CCCC3 ?
ELG1 DNA repair: inconclusive; Rab9 prom act: 0%; NPC1 promoter act: -5%; ELG1 genotoxic: 11%; FLuc counter: 0%

Results for CCc1cc(-c2n[nH]c(C)c2-c2nc3ccccc3s2)c(O)cc1OCC(=O)NN ?
ELG1 DNA repair: -16%; Rab9 prom act: -3%; NPC1 promoter act: 0%; ELG1 genotoxic: -10%; SMN2 splice up: -3%; FLuc counter: 5%

What do the screens show for `Cc1ccccc1C(=O)NC1CCCCCCC1`?
ELG1 DNA repair: inconclusive; Rab9 prom act: 2.5µM*; NPC1 promoter act: 2.8µM*; ELG1 genotoxic: 16µM*; FLuc counter: 12µM*

What do the screens show for `CN(C)c1ccc(C2Nc3ccccc3C(=O)N2CCCN2CCOCC2)cc1` (centres undefined)?
ELG1 DNA repair: inconclusive; Rab9 prom act: 19%; NPC1 promoter act: 7%; ELG1 genotoxic: 12%; FLuc counter: 4.8µM*

How did COc1cc(OC)c(NC(=O)Cn2cnc3nc4c(cc3c2=O)CCCC4)cc1Cl do in these assays?
FLuc counter: -14%

Results for Cc1noc(C)c1C(=O)N1CCC2(CC1)CN(C(=O)Nc1cccc(F)c1)C2 ?
SMN2 splice up: -11%

What do the screens show for `Cc1nn(-c2ccccc2)c(C)c1/C=N/NC(=O)c1cnccn1`?
ELG1 DNA repair: 23%; Rab9 prom act: 9%; NPC1 promoter act: 12%; ELG1 genotoxic: 7%; FLuc counter: inconclusive

Results for CN(CCCNC(=O)c1ccc(CS(=O)c2ccc(Br)cc2)o1)Cc1ccccc1 (centres undefined) ?
ELG1 DNA repair: 1%; Rab9 prom act: -2%; NPC1 promoter act: -3%; ELG1 genotoxic: -1%; FLuc counter: 1%

Results for COc1ccc(CCNC(=O)c2cc(=O)[nH]c3ccc(S(=O)(=O)N4CCCCC4)cc23)cc1OC ?
FLuc counter: 3%

How did COC(=O)C1CCN(C(=O)CSc2ccccc2)CC1 do in these assays?
ELG1 DNA repair: 12%; Rab9 prom act: 0%; NPC1 promoter act: 0%; ELG1 genotoxic: 2%; SMN2 splice up: 7%; FLuc counter: -1%

What do the screens show for `CNC(=O)c1cc2c(ccc3ccccc32)o1`?
ELG1 DNA repair: inconclusive; Rab9 prom act: inconclusive; NPC1 promoter act: inconclusive; ELG1 genotoxic: inconclusive; SMN2 splice up: 29%; FLuc counter: 19µM*

How did C=CCc1cccc2cc(-c3nc4ccc(C(=O)O)cc4[nH]3)c(=O)oc12 do in these assays?
FLuc counter: 0.43µM*

Results for COC(=O)c1ccc(N=NN2CCCCC2)cc1 ?
ELG1 DNA repair: inconclusive; Rab9 prom act: 2.2µM*; NPC1 promoter act: 2.8µM*; ELG1 genotoxic: 8.2µM*; SMN2 splice up: 14µM*; FLuc counter: 8.5µM*

Results for O=C(/C=C/Nc1ccc(F)cc1F)c1cccs1 ?
ELG1 DNA repair: inconclusive; Rab9 prom act: 2µM*; NPC1 promoter act: 0.56µM*; ELG1 genotoxic: inconclusive; SMN2 splice up: 0.4µM*; FLuc counter: 0.11µM*
